Laboratory results taken from PubChem BioAssay (NCI).
This is part of a sample that, as a whole, favours compounds with a hit. Of some 83,000 tested, about 20% had one in any assay.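 Note: values are percent growth. 100 is the growth of untreated cells, values between 100 and 0 indicate rising inhibition; between -100 and 0 indicates cell death.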 Values without a mark were called inactive. The source made the active and inactive calls. Rule for the calls: active = growth percent below 10; inactive = the rest.

What follows are molecules tested on HOP-92 NSCLC (assay: NCI-60 one-dose screen, 48 h (100 = growth as untreated, 0 = no growth, -100 = all killed)). Conditions: 10 µM.

SMILES | growth
COc1ccc(/C=C/C(=O)c2ccc(NC(=O)CN3C(=O)NC(C)(c4ccccc4)C3=O)cc2)cc1 (stereo not drawn) | 120%
Cc1ccc(C(C)C)cc1NC(=O)c1ccccc1O | -4.4% (active)
CC1(c2ccccc2)NC(=O)N(CC(=O)Nc2ccc(C(=O)/C=C/c3ccc(Br)cc3)cc2)C1=O (stereo not drawn) | 25.1%
C=C[C@@]12CN3CC[C@]1(O)[C@@](C(=O)OC)(CO2)c1[nH]c2ccccc2c1C3 | 54.9%
COc1ccc(/C=C/C(=O)c2ccc(S(=O)(=O)NCCNc3nc(Nc4ccc(F)cc4)nc(N(C)C)n3)cc2)cc1 | -15.9% (active)
O=c1oc2ccccc2cc1-c1csc(N=Nc2c(O)[nH]c3ccc(Br)cc23)n1 | -7.7% (active)
O=C(CSc1nnc(-c2c[nH]c3ccccc23)n1-c1ccccc1)Nc1ccc(C(=O)/C=C/c2ccccc2Cl)cc1 | 96.5%
O=C(NO)c1ccc(-c2nc3ccc4[nH]ncc4c3c3c2CCCC3)cc1 | -16.6% (active)
CS(=O)(=O)Nc1ccc(-c2ccc3c(c2)ncn3-c2ccc(NC(=O)Nc3ccc(Br)cc3)cc2)cc1 | 26.8%
O=C(CS(=O)(=O)c1oc(-c2ccc(Cl)cc2)nc1S(=O)(=O)c1ccc(Cl)cc1)N1CCOCC1 | -25.5% (active)
COc1cc(-c2nc3cc(Cl)c(Cl)cc3[nH]2)ccc1OCc1nnc(-c2ccc(Br)cc2)o1 | -39.6% (active)
COc1cccc(C(N)=Nc2ccc(OCCCCCCn3cncn3)cc2)c1 | 79.3%
COc1cc2c3c(n(CCCn4ccnc4)c(=O)c2cc1OC)-c1nc2c(cc1C3=O)OCO2 | 117%
Cc1ccc(/C=C/C(=O)c2ccc(NC(=O)CSc3nnc(-c4c[nH]c5ccccc45)n3-c3ccccc3)cc2)cc1 | 92%
O=C(CSc1nnc(-c2ccc3nc(-c4ccccc4)[nH]c3c2)o1)Nc1ccc(Br)cc1 | 135%
O=C(CNc1nc(-c2ccccc2)cs1)Nc1ccccc1 | -8.88% (active)
O=C(/C=C/Nc1ccc(F)cc1F)c1ccc2c(c1)Nc1ccccc1S2 | 85.5%
COc1cc(Cn2c(C(F)(F)F)cc3c(Cl)ncnc32)ccn1 | 49.1%
COc1ccc(-c2cc(C(=O)N=Nc3c(O)[nH]c4ccc(F)cc34)c3ccccc3n2)cc1 | 87.1%

SMILES | growth
O=C(Nc1ccccc1)Nc1nc2ccccc2s1 | 77.8%
O=C(CSc1nnc(-c2ccc3nc(-c4ccccc4)[nH]c3c2)o1)Nc1ccc(Cl)cc1 | 79.1%
CCOc1ccc(Nc2nc3ccccc3nc2Nc2ccc(OCC)cc2)cc1 | 27.6%
CNC(=O)c1cc(-c2ccc(NC(=O)Nc3ccc(C)cc3)cc2)nc2cccnc12 | 64.6%
NC(=Nc1ccc(OCCCCCCCCn2ccnn2)cc1)c1ccccc1 | 74.2%
Cc1ccc(C(=O)Nc2ccc(-n3c(C)nc4c(cnn4-c4ccccc4)c3=O)cc2)cc1 | 93.3%
COc1ccc(-c2cc(-c3cc(C(=O)c4ccccc4)n4ccc(C)cc34)nc(N)c2C#N)cc1 | -7.39% (active)
C[C@H]1[C@H](C)CC[C@]2(COC(=O)CCC(=O)NCC#CCN3CCNCC3)CC[C@]3(C)C(=CC[C@@H]4[C@@]5(C)CCCNC(C)(C)[C@@H]5CC[C@]43C)[C@H]12 | 14.4%
O=c1[nH]c2ccc(Cl)cc2cc1CSc1ccc(Nc2nccc(-c3ccc(Cl)cc3)n2)cc1 | 82.1%
COc1ccc(-c2cc(C(=O)N=Nc3c(O)[nH]c4ccccc34)c3ccccc3n2)cc1 | -46.5% (active)
COc1ccc(-c2nc(S(=O)(=O)c3ccc(C)cc3)c(S(=O)(=O)CC(=O)N(C)Cc3ccccc3)o2)cc1 | 27.2%
COc1ccc(C(C)=C(c2ccc(OCCCN(C)C)cc2)c2ccc(OCCCN(C)C)cc2)cc1 | -74.5% (active)
COc1cc2c3c(n(CCCNCCO)c(=O)c2cc1OC)-c1nc2c(cc1C3=O)OCO2 | 7.23% (active)
c1ccc(C(=C(c2ccc(OCCN3CCCCC3)cc2)c2ccc(OCCN3CCCCC3)cc2)C2CCCC2)cc1 | -61% (active)
O=C(CSc1nnc(-c2c[nH]c3ccccc23)n1-c1ccccc1)Nc1ccc(C(=O)/C=C/c2ccc(Cl)cc2)cc1 | 87.3%
COc1cnc2c(c1)C(=O)c1c-2n(CCCNC(C)C)c(=O)c2cc(OC)c(OC)cc12 | 60.9%
COc1ccc(NC(=O)CSc2nnc(-c3ccc4nc(-c5ccc(Cl)cc5)[nH]c4c3)o2)cc1 | 102%
CN(CCO)c1oc(-c2ccccc2)nc1[P+](c1ccccc1)(c1ccccc1)c1ccccc1 | -24.2% (active)
CN1CCc2c(sc3ncnc(N/N=C/c4ccc5ccccc5c4)c23)C1 | 89.2%
